Assay results reported in PubChem BioAssay (NCI).
Compounds without any hit were thinned out: in the full panel of roughly 79,000, 15% have a hit. Activity calls are given as the source filed them. No stated cut-off is given here; in the data, active means growth inhibition above about 70%; inactive means the rest.

Experiments:
[1] = NCI Yeast Anticancer Drug Screen. Data for the rad52 strain (AID 147);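 further: 0% = growth of vehicle-treated control cultures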; conditions: S. cerevisiae rad52 mutant growth inhibition, active compounds read high
Procedure, shortened: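 Screen used a yeast mutant impaired in DNA repair. After compound exposure, growth was measured. Values reflect inhibition compared with vehicle-treated cells.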

[2] = NCI Yeast Anticancer Drug Screen. Data for the wt1 strain (AID 149);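 further: 0% = growth of vehicle-treated wt1 cultures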; conditions: S. cerevisiae wt1 strain (SPY 50644) growth inhibition, active compounds read high
Procedure, shortened: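 wt1 strain grown with compound or vehicle; inhibition taken from the growth difference.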

[3] = NCI Yeast Anticancer Drug Screen. Data for the rad50EPP+ strain (AID 151);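 further: 0% = growth of vehicle-treated control cultures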; conditions: S. cerevisiae rad50 mutant strain, active compounds read high
Procedure, shortened: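 Exposing the rad50EPP+ strain to each compound, growth was compared with vehicle-only cultures to give inhibition.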

[4] = NCI Yeast Anticancer Drug Screen. Data for the mgt1 strain (AID 153); conditions: S. cerevisiae mgt1 mutant growth inhibition, active compounds read high
Procedure, shortened: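 Genetically defined yeast (mgt1) treated with compound; inhibition of growth expressed against vehicle-treated controls.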

[5] = NCI Yeast Anticancer Drug Screen. Data for the rad50 strain (AID 155);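 further: 0% = growth of vehicle-only cultures of the same strain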; conditions: S. cerevisiae rad50 strain growth inhibition, active compounds read high
Procedure, shortened: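 DNA repair mutant yeast, compound exposure, growth read-out; inhibition is taken relative to vehicle.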

[6] = NCI Yeast Anticancer Drug Screen. Data for the mec2-1 strain (AID 157); conditions: S. cerevisiae mec2-1 strain, active compounds read high
Procedure, shortened: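 Readout is yeast growth inhibition, normalised to vehicle-treated controls, in the mec2-1 strain exposed to compound.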

[7] = NCI Yeast Anticancer Drug Screen. Data for the rad14 strain (AID 159);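 further: 0% = growth of vehicle-treated control cultures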; conditions: S. cerevisiae rad14 strain growth inhibition, active compounds read high
Procedure, shortened: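 DNA repair-defective yeast, compound-exposed; % growth inhibition derived by comparison with vehicle-treated controls.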

[8] = NCI Yeast Anticancer Drug Screen. Data for the sgs1 mgt1 strain (AID 161);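 further: 0% = growth of cultures given vehicle only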; conditions: S. cerevisiae sgs1 mgt1 strain, active compounds read high
Procedure, shortened: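 Growth of a repair-deficient yeast mutant was monitored after compound treatment and expressed as inhibition relative to vehicle-treated cultures.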

[9] = NCI Yeast Anticancer Drug Screen. Data for the CLN2oe strain (AID 163);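 further: 0% = growth of vehicle-only control cultures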; conditions: S. cerevisiae CLN2oe strain, active compounds read high
Procedure, shortened: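 Values reflect how much compound exposure reduced yeast growth, referenced to vehicle-exposed cells. Assay organism is a strain with a defined genetic change affecting cell-cycle control.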

[10] = NCI Yeast Anticancer Drug Screen. Data for the cln2 rad14 strain (AID 165);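 further: 0% = growth equal to vehicle treated cultures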; conditions: S. cerevisiae cln2 rad14 strain, active compounds read high
Procedure, shortened: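 Relative to vehicle controls, growth inhibition of compound-treated cln2 rad14 yeast was recorded.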

[11] = NCI Yeast Anticancer Drug Screen. Data for the bub3 strain (AID 167); conditions: S. cerevisiae bub3 mutant strain, active compounds read high
Procedure, shortened: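 In this screen, a yeast mutant lacking normal mitotic checkpoint function is challenged with compound. Relative growth versus vehicle gives the inhibition value.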

[12] = NCI Yeast Anticancer Drug Screen. Data for the wt2 strain (AID 169);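 further: 0% = growth of vehicle-treated yeast cultures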; conditions: S. cerevisiae wt2 strain growth inhibition, active compounds read high
Procedure, shortened: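 Values express reduction in yeast growth under compound treatment, referenced to vehicle-treated cells.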

[13] = NCI Yeast Anticancer Drug Screen. Data for the mlh1 strain (AID 171);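 further: 0% = growth of vehicle-treated control cultures of the same strain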; conditions: S. cerevisiae mlh1 strain growth inhibition, active compounds read high
Procedure, shortened: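 Steps: expose the defined-mutant yeast strain to compound; expose a parallel culture to vehicle; measure growth; express compound effect as inhibition relative to the vehicle culture.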

[14] = NCI Yeast Anticancer Drug Screen. Data for the sgs1 strain (AID 173);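 further: 0% = growth of vehicle-only control cultures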; conditions: S. cerevisiae sgs1 mutant, active compounds read high
Procedure, shortened: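 Treat defined-mutant yeast with compound; measure growth; calculate inhibition relative to vehicle-treated cells.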

[15] = NCI Yeast Anticancer Drug Screen. Data for the mlh1 rad18 strain (AID 175); conditions: S. cerevisiae mlh1 rad18 strain growth inhibition, active compounds read high
Procedure, shortened: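 Test agents were incubated with a yeast strain of defined genotype (DNA damage repair defect). Inhibition of growth was derived by comparison with vehicle-exposed cultures.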

[16] = NCI Yeast Anticancer Drug Screen. Data for the rad18 strain (AID 177); conditions: S. cerevisiae rad18 mutant growth inhibition, active compounds read high
Procedure, shortened: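 A genetically defined yeast mutant impaired in DNA damage repair was treated with test compounds, then its growth was measured against cultures receiving vehicle alone.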

[17] = at 5.0 µM (retest, dose inferred, filed as 0.5)
[18] = at 50.0 µM (retest, dose inferred, filed as 5.0)

Measured: growth inhibition

Cc1ccc(S/N=C\c2ccccc2O)cc1
inactive: [1]; at 1.2 µM 1% | [1]; at 3.7 µM -6% | [1]; at 11.0 µM -3% | [1]; at 33.0 µM 0% | [1]; at 100.0 µM 8% | [2]; at 1.2 µM -1% | [2]; at 3.7 µM 0% | [2]; at 11.0 µM 0% | [2]; at 33.0 µM 1% | [2]; at 100.0 µM 1% | [3]; at 1.2 µM 4% | [3]; at 3.7 µM 3% | [3]; at 11.0 µM 6% | [3]; at 33.0 µM 17% | [3]; at 100.0 µM 35% | [4]; at 1.2 µM 2% | [4]; at 3.7 µM -1% | [4]; at 11.0 µM 1% | [4]; at 33.0 µM 7% | [4]; at 100.0 µM -1% | [5]; at 1.2 µM -2% | [5]; at 3.7 µM -12% | [5]; [17] -130% | [5]; at 11.0 µM 2% | [5]; at 33.0 µM 12% | [5]; at 100.0 µM 6% | [6]; at 1.2 µM 0% | [6]; at 3.7 µM 3% | [6]; [17] -48% | [6]; at 11.0 µM -11% | [6]; at 33.0 µM -1% | [6]; [18] -4% | [6]; at 100.0 µM 7% | [7]; at 1.2 µM -2% | [7]; at 3.7 µM -6% | [7]; at 11.0 µM -4% | [7]; at 33.0 µM -3% | [7]; at 100.0 µM 1% | [8]; [17] -59% | [8]; [18] 53% | [8]; at 50.0 µM 62% | [9]; at 1.2 µM 2% | [9]; at 3.7 µM 1% | [9]; at 11.0 µM 2% | [9]; at 33.0 µM 2% | [9]; at 100.0 µM 4% | [10]; [17] -58% | [10]; [18] -23% | [10]; at 50.0 µM 34.9% | [11]; at 1.2 µM -4% | [11]; at 3.7 µM -6% | [11]; [17] -59% | [11]; at 11.0 µM -2% | [11]; at 33.0 µM -5% | [11]; [18] 47% | [11]; at 100.0 µM 4% | [12]; at 1.2 µM 4% | [12]; at 3.7 µM 4% | [12]; at 11.0 µM 5% | [12]; at 33.0 µM 0% | [12]; at 100.0 µM -1% | [13]; at 1.2 µM 9% | [13]; at 3.7 µM 2% | [13]; at 11.0 µM -2% | [13]; at 33.0 µM 0% | [13]; at 100.0 µM 1% | [14]; at 1.2 µM 3% | [14]; at 3.7 µM 7% | [14]; at 11.0 µM 7% | [14]; at 33.0 µM 9% | [14]; at 100.0 µM 6% | [15]; [17] -112% | [15]; [18] 31% | [16]; at 1.2 µM -1% | [16]; at 3.7 µM 0% | [16]; at 11.0 µM 0% | [16]; at 33.0 µM 1% | [16]; at 100.0 µM 9%
active: [5]; [18] 79% | [5]; at 50.0 µM 89.6% | [6]; at 50.0 µM 73.6% | [11]; at 50.0 µM 76.5% | [15]; at 50.0 µM 94.3%

FC(F)(F)c1nc2nc(Cl)c(Cl)nc2n1CCCN1CCOCC1
inactive: [1]; at 1.2 µM 2% | [1]; at 3.7 µM 11% | [1]; at 11.0 µM 20% | [1]; at 33.0 µM 20% | [1]; at 100.0 µM 32% | [2]; at 1.2 µM 0% | [2]; at 3.7 µM 1% | [2]; at 11.0 µM 7% | [2]; at 33.0 µM 12% | [2]; at 100.0 µM 18% | [3]; at 1.2 µM -1% | [3]; at 3.7 µM 5% | [3]; at 11.0 µM 6% | [3]; at 33.0 µM 2% | [3]; at 100.0 µM 4% | [4]; at 1.2 µM 0% | [4]; at 3.7 µM 5% | [4]; at 11.0 µM 8% | [4]; at 33.0 µM 22% | [4]; at 100.0 µM 34% | [5]; at 1.2 µM 5% | [5]; at 3.7 µM 13% | [5]; [17] 29% | [5]; at 11.0 µM 18% | [5]; at 33.0 µM 22% | [5]; [18] 63% | [5]; at 50.0 µM 67% | [5]; at 100.0 µM 27% | [6]; at 1.2 µM 2% | [6]; at 3.7 µM -15% | [6]; [17] 3% | [6]; at 11.0 µM 12% | [6]; at 33.0 µM 16% | [6]; [18] 15% | [6]; at 50.0 µM 33.1% | [6]; at 100.0 µM 27% | [7]; at 1.2 µM 6% | [7]; at 3.7 µM 11% | [7]; at 11.0 µM 36% | [7]; at 33.0 µM 44% | [7]; at 100.0 µM 53% | [8]; [17] 19% | [8]; at 50.0 µM 45.9% | [9]; at 1.2 µM 2% | [9]; at 3.7 µM 13% | [9]; at 11.0 µM 23% | [9]; at 33.0 µM 45% | [9]; at 100.0 µM 57% | [10]; [17] -16% | [10]; [18] 54% | [10]; at 50.0 µM -1.1% | [11]; at 1.2 µM 0% | [11]; at 3.7 µM 4% | [11]; [17] 9% | [11]; at 11.0 µM 22% | [11]; at 33.0 µM 52% | [11]; [18] 56% | [11]; at 50.0 µM 55.8% | [11]; at 100.0 µM 35% | [12]; at 1.2 µM -1% | [12]; at 3.7 µM 3% | [12]; at 11.0 µM 13% | [12]; at 33.0 µM 20% | [12]; at 100.0 µM 26% | [13]; at 1.2 µM 1% | [13]; at 3.7 µM 6% | [13]; at 11.0 µM 14% | [13]; at 33.0 µM 38% | [13]; at 100.0 µM 35% | [14]; at 1.2 µM 4% | [14]; at 3.7 µM 9% | [14]; at 11.0 µM 30% | [14]; at 33.0 µM 50% | [14]; at 100.0 µM 47% | [15]; [17] 5% | [15]; [18] 57% | [15]; at 50.0 µM 64.7% | [16]; at 1.2 µM -6% | [16]; at 3.7 µM 6% | [16]; at 11.0 µM 31% | [16]; at 33.0 µM 31% | [16]; at 100.0 µM 43%
active: [8]; [18] 72%
